Seven compounds from PubChem BioAssay (Tox21) can be followed below.

The nature of experiment [1]: Nuclear factor erythroid 2-related factor 2/antioxidant responsive element (Nrf2/ARE) small molecule agonists: qHTS cell viability counter screen in human keratinocytes (AID 1919968; active means well fitted curve in the direction sought with a large enough effect in the repeat runs; an effect the other way counts as inactive or inconclusive; further: nearly all actives have a fitted effect of over 55% in size). Put shortly:
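KeratinoSens cells (HaCaT keratinocytes stably carrying an ARE-luciferase reporter) were seeded at 1,500 cells/well and rested 5 h at 37 C/5% CO2. They were then exposed to compounds in DMSO for 23 h. Viability was read by CellTiter-Fluor fluorescence after 1 h.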

Experiment [2] can be described thus: Nuclear factor erythroid 2-related factor 2/antioxidant responsive element (Nrf2/ARE) small molecule agonists: luciferase reporter gene qHTS assay in human keratinocytes (AID 1919969). Further: nearly all actives have a fitted effect of over 35% in size.
In experiment [3] the target is Gonadotropin-releasing hormone receptor (Homo sapiens) (UniProt P30968). As to the kind of experiment: Human gonadotropin-releasing hormone receptor (GnRHR) small molecule agonists, calcium flux assay in GnRHR-HEK293 cells (AID 1920063). Further: nearly all actives have a fitted effect of over 35% in size. The gist of the method:
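HEK293 cells stably expressing human GnRHR were plated 18 h at 37 °C, loaded with calcium dye 1 h at 37 °C, then given compound in agonist mode; fluorescence (Ex/Em 480/540) read kinetically for 3 min at 1 s intervals.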
Background: A change in cytosolic calcium serves as a functional read-out for many receptors and channels.

The target of experiment [4] is KiSS-1 receptor (Homo sapiens) (UniProt Q969F8). As to the kind of experiment: Human kisspeptin (KISS1R) small molecule agonists, calcium flux assay in KISS1R-HEK293 cells (AID 1920064; active means well fitted curve in the direction sought with a large enough effect in the repeat runs; an effect the other way counts as inactive or inconclusive). Put shortly:
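HEK293 cells stably expressing human KISS1R were plated 18 h at 37 °C, loaded with calcium dye for 1 h at 37 °C, then given compound by pin tool. Fluorescence (Ex/Em 480/540) was read kinetically for 3 min.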

Experiment [5] in a line: G protein-coupled receptor (GPCR) small molecule agonists, calcium flux assay: HEK293 wild type cell line counter screen (AID 1920065). The gist of the method: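 Cells were plated and cultured 18 h at 37 C/5% CO2, then loaded with calcium dye for 1 h at 37 C. Compounds in DMSO were pin-transferred in agonist mode, and fluorescence (Ex/Em 480/540) was read kinetically for 3 min at 1 s intervals.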

Experiment [6] can be described thus: p53 small molecule agonists, cell-based qHTS assay with human liver microsomes (AID 1963577).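 Further: p53 response element beta-lactamase reporter cells with liver microsomes plus NADPH.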 Put shortly:
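In this qHTS, p53 response-element beta-lactamase cells receive test compound together with a microsome/NADPH activating system (0.5 mg/mL final each) and are incubated 16 h at 37 C before LiveBLAzer fluorescence detection.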
A general note: In qHTS, concentration-response curves come from the screen itself.

A short description of experiment [7]: p53 small molecule agonists, cell-based qHTS assay with rat liver microsomes (AID 1963578). Put shortly: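 Agonist mode in p53RE-bla reporter cells, with compounds co-incubated 16 h at 37 C alongside 0.5 mg/mL rat liver microsomes and 0.5 mg/mL NADPH (final), followed by a 2 h LiveBLAzer detection step.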
Experiment [8] is described as follows: p53 small molecule agonists, cell-based qHTS assay with human liver microsomes: qHTS cell viability counter screen (AID 1963579). Further: nearly all actives have a fitted effect of over 45% in size. The gist of the method:
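Metabolically activated exposure: compounds, human liver microsomes and NADPH (0.5 mg/mL final apiece) were added to p53RE-bla cells seeded 5 h earlier, left 16 h at 37 C, and then assessed for viability by CellTiter-Glo luminescence.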

Experiment [9] is described as follows: p53 small molecule agonists, cell-based qHTS assay with rat liver microsomes: qHTS cell viability counter screen (AID 1963580). Further: nearly all actives have a fitted effect of over 45% in size. The gist of the method: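 p53RE-bla HCT-116 cells were exposed 16 h at 37 C to compounds with rat liver microsomes (0.5 mg/mL) and NADPH (0.5 mg/mL). Viability was measured in the same wells as ATP content by CellTiter-Glo luminescence.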

Experiment [10] in a line: p53 small molecule agonists, cell-based qHTS assay: qHTS cell viability counter screen (AID 1963581). Further: nearly all actives have a fitted effect of over 45% in size. Put shortly: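 p53RE-bla HCT-116 cells were exposed to compounds for 16 h at 37 C; after the beta-lactamase FRET read in the same wells, CellTiter-Glo was added and luminescence (intracellular ATP) read after 30 min at room temperature.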
The nature of experiment [11]: p53 small molecule agonists, cell-based qHTS assay (AID 1963582; active means well fitted activation curve with a large enough effect in the signal ratio in the repeat runs, not every such curve was filed as active; the % refers to the signal ratio). Put shortly: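 p53RE-bla beta-lactamase reporter cells rested 5 h at 37 C/5% CO2, then received compounds in DMSO by pin transfer and were incubated 16 h at 37 C. LiveBLAzer B/G FRET substrate was loaded for 2 h at room temperature before fluorescence reading.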
Experiment [12] addresses 5-hydroxytryptamine receptor 2A (Homo sapiens) (UniProt P28223). The experiment in a line: 5-hydroxytryptamine receptor 2A (HTR2A) small molecule antagonists, cell-based qHTS assay (AID 1963586). Further: nearly all actives have a fitted effect of over 45% in size. Put shortly: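 Antagonist-mode intracellular calcium assay: DOI (4 nM) added after 5 min compound pre-incubation at room temperature to dye-loaded HTR2A-CHO cells. Fluorescence followed for 3 min, sampled every second.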

The target is the same in experiment [13]. The experiment in a line: 5-hydroxytryptamine receptor 2A (HTR2A) small molecule agonists, cell-based qHTS assay (AID 1963587). Further: nearly all actives have a fitted effect of over 30% in size. The gist of the method:
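CHO cells stably expressing human HTR2A, plated 18 h, loaded with calcium dye 1 h at 37 C. Agonist mode: compounds added and intracellular calcium fluorescence recorded kinetically for 2 min at 1 sec intervals.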

Experiment [14] concerns the target Muscarinic acetylcholine receptor M1 (Homo sapiens) (UniProt P11229). The experiment in a line: Cholinergic receptor muscarinic 1 (CHRM1) small molecule antagonists, cell-based qHTS assay (AID 1963588). Further: nearly all actives have a fitted effect of over 40% in size. Further: potency means the concentration at half of the fitted maximal effect. Put shortly: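 CHRM1-CHO calcium-flux assay, antagonist mode. Cells were seeded 18 h, dye-loaded 1 h at 37 C and given compound for 5 min at RT, then acetylcholine was added at 50nM. FDSS fluorescence was read 3 min; 15 concentrations, three runs.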

The target is the same in experiment [15]. As to the kind of experiment: Cholinergic receptor muscarinic 1 (CHRM1) small molecule agonists, cell-based qHTS assay (AID 1963589). Further: nearly all actives have a fitted effect of over 35% in size. Put shortly: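 CHO cells stably expressing human CHRM1, seeded 18 h at 37 C/5% CO2, dye-loaded 1 h at 37 C, then given compound in agonist mode; intracellular calcium fluorescence read kinetically at 1 s intervals. Fifteen concentrations, three independent runs.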

Experiment [16] in a line: cAMP Responsive Elements (CRE) small molecule agonists, cell-based qHTS assay (AID 1963590). The gist of the method:
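CRE-bla HEK 293T cells in DMEM with 10% dialyzed FBS, NEAA, pyruvate and 25 mM HEPES were plated 18 h at 37 C/5% CO2, then exposed to compounds in DMSO for 3 h before LiveBLAzer B/G FRET substrate addition.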

Experiment [17] in a line: cAMP Responsive Elements (CRE) small molecule antagonists, cell-based qHTS assay (AID 1963591; active means well fitted inhibition curve with a large enough effect in the signal ratio in the repeat runs, not every such curve was filed as active; the % refers to the signal ratio). The gist of the method: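 CRE-bla HEK293T cells were plated 18 h at 37 °C/5% CO2, pinned with compound in DMSO, then stimulated with NKH477 at 0.25 uM final for 3 h. LiveBLAzer B/G FRET substrate was added and plates incubated 2 h at room temperature.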
Experiment [18] has as its target Beta-2 adrenergic receptor (Homo sapiens) (UniProt P07550). As to the kind of experiment: Adrenergic beta2 receptor (ADRB2) small molecule antagonists, cell-based qHTS assay (AID 1963592). Further: series mostly up to about 92 µM; nearly all actives have a fitted effect of over 50% in size. Put shortly: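 Cells (CHO, stable ADRB2 overexpression) incubated 18-20hr at 37C; compounds added from DMSO; agonist mix (1nM isoproterenol, 100uM IBMX, 25uM Ro-20-1724) added; 0.5hr RT; d2-cAMP and anti-cAMP-cryptate added; 1hr RT; 665/615 nm read.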

The target is the same in experiment [19]. The experiment in a line: Adrenergic beta2 receptor (ADRB2) small molecule agonists, cell-based qHTS assay (AID 1963593).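 Further: CHO cells stably overexpressing human ADRB2.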 The gist of the method: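 CHO cells stably over-expressing ADRB2 were plated overnight at 37C, then dosed with compounds plus a stimulation mix containing 100uM IBMX and 25uM Ro-20-1724 for 0.5hr at room temperature. cAMP was measured by HTRF competition, 1hr.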

Experiment [20] deals with D(2) dopamine receptor (Homo sapiens) (UniProt P14416). The experiment in a line: Dopamine D2 receptor (DRD2) small molecule agonists, cell-based qHTS assay (AID 1963594). Further: nearly all actives have a fitted effect of over 35% in size. The gist of the method: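 HEK293 cells stably expressing human DRD2, pre-treated with PDE inhibitor Ro20-1724 (0.1 mM final) and compound 10 min at room temperature, then stimulated with NKH477 (200nM […]) for 30 min. cAMP read by HTRF (665/620 nm).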
D(2) dopamine receptor (Homo sapiens), sequence (P14416 whole entry, looked up): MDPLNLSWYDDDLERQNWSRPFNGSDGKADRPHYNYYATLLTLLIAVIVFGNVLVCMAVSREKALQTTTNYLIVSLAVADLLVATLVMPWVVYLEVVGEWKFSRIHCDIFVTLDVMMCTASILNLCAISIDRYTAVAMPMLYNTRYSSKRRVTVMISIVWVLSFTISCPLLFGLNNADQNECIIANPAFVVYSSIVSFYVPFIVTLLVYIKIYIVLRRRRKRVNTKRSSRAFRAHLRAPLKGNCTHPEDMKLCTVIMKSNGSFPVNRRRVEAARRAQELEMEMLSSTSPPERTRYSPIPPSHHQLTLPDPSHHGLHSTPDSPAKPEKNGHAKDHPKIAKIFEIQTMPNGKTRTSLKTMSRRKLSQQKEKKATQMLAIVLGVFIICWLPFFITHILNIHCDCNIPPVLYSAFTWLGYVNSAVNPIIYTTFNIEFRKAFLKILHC

Records with an inconclusive call do not appear. The source made the active and inactive calls. Unless noted, the call rests on the fitted dose curve.

Muscarinic acetylcholine receptor M1 (Homo sapiens), sequence (P11229 whole entry, looked up): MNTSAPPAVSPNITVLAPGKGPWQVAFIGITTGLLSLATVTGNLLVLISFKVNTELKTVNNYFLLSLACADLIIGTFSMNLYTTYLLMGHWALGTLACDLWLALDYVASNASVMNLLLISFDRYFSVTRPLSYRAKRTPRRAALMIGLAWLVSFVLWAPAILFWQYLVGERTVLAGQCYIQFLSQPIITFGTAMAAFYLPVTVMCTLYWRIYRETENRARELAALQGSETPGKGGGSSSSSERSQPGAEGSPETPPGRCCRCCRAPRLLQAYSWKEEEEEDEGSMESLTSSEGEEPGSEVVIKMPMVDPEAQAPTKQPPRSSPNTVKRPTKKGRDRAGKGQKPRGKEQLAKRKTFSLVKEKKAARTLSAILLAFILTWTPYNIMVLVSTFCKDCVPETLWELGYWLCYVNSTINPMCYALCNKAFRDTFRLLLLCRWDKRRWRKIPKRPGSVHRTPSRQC
Beta-2 adrenergic receptor (Homo sapiens), sequence (P07550 whole entry, looked up): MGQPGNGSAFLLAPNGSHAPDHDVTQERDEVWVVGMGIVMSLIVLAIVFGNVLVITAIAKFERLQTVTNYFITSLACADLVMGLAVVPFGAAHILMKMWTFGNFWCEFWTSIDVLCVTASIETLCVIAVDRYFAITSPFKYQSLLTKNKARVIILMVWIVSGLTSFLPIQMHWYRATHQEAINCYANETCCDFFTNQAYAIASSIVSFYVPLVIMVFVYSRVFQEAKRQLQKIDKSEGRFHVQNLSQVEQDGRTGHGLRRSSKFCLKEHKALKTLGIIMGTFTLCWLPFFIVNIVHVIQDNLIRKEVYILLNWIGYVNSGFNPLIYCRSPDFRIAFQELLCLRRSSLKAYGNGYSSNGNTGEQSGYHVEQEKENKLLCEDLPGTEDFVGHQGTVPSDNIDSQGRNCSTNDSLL
KiSS-1 receptor (Homo sapiens), sequence (Q969F8 whole entry, looked up): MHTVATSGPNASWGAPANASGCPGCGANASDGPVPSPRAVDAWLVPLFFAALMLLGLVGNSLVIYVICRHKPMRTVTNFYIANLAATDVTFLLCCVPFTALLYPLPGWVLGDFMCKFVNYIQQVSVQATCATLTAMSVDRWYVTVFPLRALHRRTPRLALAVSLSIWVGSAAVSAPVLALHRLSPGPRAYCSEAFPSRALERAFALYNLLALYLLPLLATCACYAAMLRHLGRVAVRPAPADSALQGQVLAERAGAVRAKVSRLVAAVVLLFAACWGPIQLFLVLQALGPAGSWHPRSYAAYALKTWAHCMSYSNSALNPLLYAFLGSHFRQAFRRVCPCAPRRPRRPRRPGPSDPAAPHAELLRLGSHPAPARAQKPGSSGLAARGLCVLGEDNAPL
5-hydroxytryptamine receptor 2A (Homo sapiens), sequence (P28223 whole entry, looked up): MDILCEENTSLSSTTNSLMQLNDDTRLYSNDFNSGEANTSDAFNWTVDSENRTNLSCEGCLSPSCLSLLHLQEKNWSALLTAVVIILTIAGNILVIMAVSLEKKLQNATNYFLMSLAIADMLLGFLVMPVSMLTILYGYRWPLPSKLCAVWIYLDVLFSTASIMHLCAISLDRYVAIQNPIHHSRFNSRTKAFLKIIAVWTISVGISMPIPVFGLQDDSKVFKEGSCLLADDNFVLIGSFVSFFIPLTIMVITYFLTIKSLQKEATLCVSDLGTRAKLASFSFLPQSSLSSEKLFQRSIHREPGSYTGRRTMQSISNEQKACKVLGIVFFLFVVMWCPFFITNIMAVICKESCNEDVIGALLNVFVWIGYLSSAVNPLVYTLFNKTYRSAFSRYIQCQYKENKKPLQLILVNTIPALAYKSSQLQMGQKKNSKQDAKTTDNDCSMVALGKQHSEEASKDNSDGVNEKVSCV
Gonadotropin-releasing hormone receptor (Homo sapiens), sequence (P30968 whole entry, looked up): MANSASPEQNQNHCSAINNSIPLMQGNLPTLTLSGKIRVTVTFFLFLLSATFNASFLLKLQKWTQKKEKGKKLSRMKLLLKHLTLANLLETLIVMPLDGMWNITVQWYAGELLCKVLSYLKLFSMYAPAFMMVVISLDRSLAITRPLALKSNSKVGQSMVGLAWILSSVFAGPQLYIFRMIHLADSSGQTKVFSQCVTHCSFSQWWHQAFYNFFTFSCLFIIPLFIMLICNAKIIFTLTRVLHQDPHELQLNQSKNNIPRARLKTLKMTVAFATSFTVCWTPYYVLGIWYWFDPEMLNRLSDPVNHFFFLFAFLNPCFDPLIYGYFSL

Turning to `CCOc1ncc(F)c(=O)[nH]1`, the Potency result in [1], in experiment [2], in experiment [3], in experiment [4], in experiment [5] and in [6] was “inactive” throughout. Besides, the Potency entry in [7], in experiment [8], in [9], in experiment [10], in experiment [11] and in experiment [12] was “inactive” throughout. For the same compound, the Potency result in experiment [13], in experiment [14], in [15], in [16], in experiment [17] and in experiment [18] was “inactive” each time. Also, the Potency entry in experiment [19] and in experiment [20] was “inactive” each time.
`[O]=[Zr]`: the Potency result in [1], in [2], in [3], in experiment [4], in [5] and in experiment [6] was “inactive” throughout. Also, the Potency result in experiment [7], in [8], in experiment [9], in experiment [10], in [11] and in experiment [12] was “inactive” each time. The Potency entry in [13], in experiment [14], in experiment [15], in experiment [16], in [17] and in [18] was “inactive” in each case. Besides, the Potency entry in experiment [19] and in experiment [20] was “inactive” throughout.
On to `NC(=O)Nc1ccccc1`, for which the Potency entry in experiment [1], in [2], in experiment [3], in [4], in experiment [5] and in experiment [6] was “inactive” throughout. Further, the Potency result in experiment [7], in experiment [8], in [9], in experiment [10], in [11] and in experiment [12] was “inactive” each time. Further, the Potency entry in [13], in [14], in experiment [15], in experiment [16], in experiment [17] and in experiment [18] was “inactive” in each case. In addition, the Potency entry in experiment [19] and in experiment [20] was “inactive” throughout.
For the compound `CCN1C(=O)c2ccccc2C1Nc1ccc(OCCN2CCCCC2)cc1` (stereo not given), the Potency result in experiment [1], in [2], in experiment [3], in experiment [4], in [5] and in experiment [6] was “inactive” each time. In addition, the Potency entry in [7], in [8], in experiment [9], in experiment [10], in experiment [11] and in experiment [12] was “inactive” in each case. Moreover, the Potency entry in experiment [13], in [15], in experiment [16], in experiment [17], in [18] and in [19] was “inactive” throughout. In [20], the Potency result is “inactive”. In addition, in [14], the Potency is 3.65 µM (active).
Take `NCCNCCO`: the Potency entry in [1], in experiment [2], in experiment [3], in experiment [4], in [5] and in experiment [6] was “inactive” in each case. For the same compound, the Potency result in [7], in [8], in experiment [9], in [10], in experiment [11] and in experiment [12] was “inactive” each time. In addition, the Potency result in experiment [13], in experiment [14], in experiment [15], in experiment [16], in [17] and in experiment [18] was “inactive” throughout. The Potency entry in experiment [19] and in experiment [20] was “inactive” each time.
As to `CC(=O)CC(C)=O`, the Potency entry in [1], in [2], in experiment [3], in experiment [4], in experiment [5] and in experiment [6] was “inactive” throughout. In addition, the Potency entry in experiment [7], in [8], in [9], in [10], in [11] and in experiment [12] was “inactive” in each case. Moreover, the Potency entry in [13], in experiment [14], in experiment [15], in [16], in experiment [17] and in experiment [18] was “inactive” throughout. For the same compound, the Potency entry in experiment [19] and in experiment [20] was “inactive” throughout.
Regarding `O=[N+]([O-])c1ccc(Oc2ccc([N+](=O)[O-])cc2)cc1`, the Potency result in experiment [1], in [2], in experiment [3], in [4], in experiment [5] and in experiment [6] was “inactive” each time. The Potency result in experiment [7], in experiment [8], in experiment [9], in experiment [10], in experiment [11] and in experiment [12] was “inactive” throughout. Moreover, the Potency result in [13], in experiment [14], in experiment [15], in experiment [16], in [17] and in [18] was “inactive” in each case. In addition, the Potency entry in experiment [19] and in experiment [20] was “inactive” each time.
